Compound activity deposited in PubChem BioAssay by The Scripps Research Institute Molecular Screening Center.
Hits are enriched below; roughly 2.4% of the tested compounds scored in any of these assays.
CHO-K1 Ca ag = counter-screen for M1 agonists: effect in parental CHO-K1 cells; Fluo-8 calcium fluorescence; scaled to maximal ATP response, vehicle zero; activation, % at 3 µM; 360,000 tested, 0.48% active; AID 602248, 2012; in the data active means activation above about 15%;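 further: untransfected CHO-K1 host cells lacking M1 receptor as counterscreen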
M1 PAM parental = nonselective calcium activators in parental CHO-K1 cells, primary screen, counter-screen for M1 PAM project, cell-based, Fluo-8 calcium fluorescence, full deck, 1536-well | ATP EC20; 0% at ATP EC20, 100% at ATP max | activation, % at 3 µM | 360,000 tested, 0.02% active | AID 602247, 2012;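 active means activation above the run cutoff, the mean activation of all test compounds plus 3 SD, cut at about 40% in these data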;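 further: peak over basal fluorescence ratio in a 140 s read after ATP addition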
CHO-K1 Ca antag = nonselective inhibitor or artifact in parental CHO-K1 cells; ATP-induced calcium, Fluo-8 fluorescence; inhibition, % at 3 µM; 360,000 tested, 0.6% active;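 active means inhibition above a per-plate cutoff, the plate's mean sample inhibition plus 3 SD, cut at about 24% in these data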
M1 ag = human M1 muscarinic receptor agonists, primary screen, Fluo-8 calcium fluorescence, CHO-K1 cells, HTS. Muscarinic acetylcholine receptor M1 (Homo sapiens), P11229. CHO-K1 hM1, agonist mode; 0% DMSO, 100% acetylcholine EC100. activation, % at 3 µM. 360,000 tested, 0.33% active. AID 588814, 2011;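 active means activation above the run's mean compound activation plus 3 SD, cut at about 16% in these data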;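 further: peak over basal fluorescence ratio within a 140 s kinetic read after compound addition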
Target sequence (P11229 whole entry, looked up): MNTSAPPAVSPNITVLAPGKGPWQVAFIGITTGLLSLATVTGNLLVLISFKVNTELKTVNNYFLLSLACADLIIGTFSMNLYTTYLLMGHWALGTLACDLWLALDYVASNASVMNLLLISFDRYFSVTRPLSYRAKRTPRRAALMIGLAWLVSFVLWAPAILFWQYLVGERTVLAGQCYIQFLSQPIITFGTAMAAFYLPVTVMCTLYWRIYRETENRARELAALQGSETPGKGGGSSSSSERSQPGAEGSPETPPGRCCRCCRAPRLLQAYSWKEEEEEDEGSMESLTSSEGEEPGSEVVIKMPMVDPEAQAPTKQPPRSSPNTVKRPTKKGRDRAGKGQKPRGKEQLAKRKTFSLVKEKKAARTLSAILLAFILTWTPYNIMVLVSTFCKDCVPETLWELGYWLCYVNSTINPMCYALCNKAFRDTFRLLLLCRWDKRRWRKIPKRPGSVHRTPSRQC
M1 antag = human M1 muscarinic receptor antagonists, primary screen, CHO-K1 cells, Fluo-8 calcium fluorescence, 1536-well. 360,000 tested, 1.3% active. Muscarinic acetylcholine receptor M1 (Homo sapiens), P11229. inhibition, % at 3 µM. CHO-K1 hM1, ACh EC80 antagonist. AID 588852, 2011;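 active means percent inhibition above its own plate's cutoff, namely the mean of that plate's compound wells plus 3 SD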;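 further: peak over basal fluorescence ratio during 140 s after agonist addition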
M1 PAM = human M1 muscarinic receptor positive allosteric modulators, primary screen, CHO-K1 cells, Fluo-8 calcium fluorescence, 1536-well; Muscarinic acetylcholine receptor M1 (Homo sapiens), P11229; CHO-K1 hM1, ACh EC20; 0% = ACh EC20, 100% = maximal ACh; activation, % at 3 µM; 360,000 tested, 0.088% active; in the data active means activation above about 19%, passing the limit was not always enough
Hits are given with their value; . = inactive.

SMILES	CHO-K1 Ca ag	M1 PAM parental	CHO-K1 Ca antag	M1 ag	M1 antag	M1 PAM
COc1ccc(NC(=O)C2Cc3c(-c4cccc(C(N)=O)c4)ccnc3O2)cc1OC (configuration not stated)	.	.	.	.	.	.
COCCNC(=O)c1cc2c(=O)[nH]c3ccccc3c2s1	.	.	.	.	.	.
COc1ccccc1C(=O)Nc1ccc2c(c1)OCCO2	.	.	.	.	.	.
CCOC(=O)c1sc(=S)n(-c2ccccc2)c1C	.	.	.	.	.	.
COC(=O)c1ccc(NC(=S)NCc2ccco2)cc1	.	.	30	.	.	.
CCc1nc2ccc(C(=O)NCc3ccccc3OC)cn2c1N(CCC(C)C)CCN(C)C	.	.	.	42	39	.
CCCNC(=O)c1nnsc1S(=O)c1ccc(Cl)cc1 (configuration not stated)	.	.	.	.	.	.
Cc1cc(C)n2nc(CCc3ccccc3)nc2n1	.	.	.	.	.	.
Cn1c(N)c(C(=O)COC(=O)c2cc(S(=O)(=O)N3CCCCC3)ccc2Cl)c(=O)n(C)c1=O	.	.	.	.	.	.
O=C1NC(=O)C2(N1)C(=O)c1cccc3cccc2c13 (configuration not stated)	100	.	.	49	.	.
Cc1ccc(-c2nn(-c3ccccc3)cc2C=C2SC(=S)N(CCS(=O)(=O)O)C2=O)cc1	.	.	.	.	.	28
CCOC(=O)Cn1cc(C#N)c(=O)[nH]c1=O	.	.	.	.	.	.
CCn1c(CNC(=O)c2ccccc2F)cc2cc(C)ccc21	.	.	31	.	.	.
CCNc1nc(OC)nc(Oc2ccc(=O)n(-c3ccccc3)n2)n1	.	.	24.4	.	.	.
COc1ccc(N2C(=O)CC(N3CCN(c4nc5ccccc5s4)CC3)C2=O)cc1 (configuration not stated)	.	.	.	.	.	.
CCN(CC)CCSc1nnc2c3cc(F)ccc3n(Cc3ccccc3)c2n1	.	.	.	.	.	.
Cc1ccc(NS(=O)(=O)c2ccc(C(=O)NCC(c3ccco3)N(C)C)cc2)cc1 (configuration not stated)	26.1	.	.	.	.	.
CCCc1ccc(C(C)NC(=S)NCc2ccc(F)cc2)cc1 (configuration not stated)	17.2	.	.	.	44.5	.
CCC(=O)N1N=C(c2cccs2)CC1c1ccco1 (configuration not stated)	.	.	.	.	.	.
Cc1cc(C)nc(N2CCC(C(=O)NCCc3ccc(F)cc3)CC2)n1	.	.	.	.	.	.
CN1CCC(=C2c3ccccc3C(O)c3ccccc32)CC1 (configuration not stated)	.	.	.	.	99.8	.
O=C1N/C(=C/c2cccn2-c2ccc(F)cc2)C(=O)N1Cc1ccccc1F	.	.	25	.	.	.
C[C@H](CO)N1C[C@H](C)[C@@H](CN(C)C(=O)Cc2ccccc2)OCc2cnnn2CCCC1=O	.	.	.	.	.	.
Cc1c(Cl)cccc1NC(=O)CCN1CCCCC1	.	.	.	.	.	.
CN1CCN(C2Cc3cc(Cl)ccc3Sc3cc(F)ccc32)CC1 (configuration not stated)	.	.	.	.	98.8	.
SMILES	CHO-K1 Ca ag	M1 PAM parental	CHO-K1 Ca antag	M1 ag	M1 antag	M1 PAM
Cc1ccc(C(=O)C[n+]2cccc3cc(C)ccc32)cc1	.	.	.	.	.	.
COc1ccc(-c2ccc(C(=O)NCc3ccc(F)c(F)c3)c3occc23)c(C)c1	.	.	.	.	.	.
COCCN=c1scc(-c2cc(OC)ccc2OC)n1/N=C/c1c[nH]c2ccccc12	.	.	.	16	.	.
CN1CCN(C(=O)c2ccccc2NC(=O)c2ccccc2Br)CC1	.	.	.	.	.	.
CCN(CC)CCn1c2ccccc2c2n[nH]c(=S)nc21	.	.	.	.	36	.
COC(=O)C1=C(C)NC(c2c(O)ccc3ccccc23)C(C(=O)OC)=C1C (configuration not stated)	.	.	.	.	.	.
O=C1/C(=C\c2ccc(O)cc2)SC(=S)N1c1cccnc1	17	.	.	17	.	.
CCOC(=O)c1ccc(N=C2C(=S)N(c3ccc(C(=O)OCC)cc3)C(=N)N2/N=C/c2ccccc2)cc1	.	.	.	.	99	.
CC(C)NC(=O)CSc1nc2ccccc2n1CC(=O)N(C(C)C)C(C)C	.	.	.	.	.	.
CCN(CC)CCN1c2ccccc2Sc2ccc3ccccc3c21	.	.	.	.	95	.
O=C(Cn1cc([N+](=O)[O-])cn1)NCc1ccccc1	.	.	.	.	.	.
Cc1cccc(C)c1-n1c(C)cc(/C=N\Nc2ccc([N+](=O)[O-])cn2)c1C	.	.	.	.	35	.
CCC(C)[C@H](NC(=O)NCc1ccc(OC)c(OC)c1)C(=O)O (some centres not stated)	.	.	.	.	.	.
O=C(CC[C@H]1O[C@@H](n2cnc3c(NC(=O)c4ccccc4)ncnc32)[C@H](O)[C@@H]1O)NCCCN1CCOCC1	.	.	.	.	.	.
CC1CCCN(c2ccc(C(=O)OCn3nnc4ccccc4c3=O)cc2[N+](=O)[O-])C1 (configuration not stated)	.	.	.	.	.	.
Cc1ncc([N+](=O)[O-])n1CC(O)CCl (configuration not stated)	.	.	.	17	.	.
CCCOc1ccc(Br)cc1CSC(=N)N	36	.	.	.	26	.
Nc1ccc2nc3c(=O)n(CCc4ccccc4)c(=O)[nH]c3nc2c1	53	.	.	53	.	.
O=C(COC(=O)C1CCN(S(=O)(=O)c2ccc3c(c2)OCCO3)CC1)Nc1ccc(C(F)(F)F)cc1	.	.	24.4	.	.	.
CCN(CC)CCC(=O)N1c2ccccc2Sc2ccc(Cl)cc21	.	.	.	.	100.5	.
COc1cc(-c2nc(C(=O)NCC3CCCO3)cc3c2[nH]c2ccccc23)cc(OC)c1OC (configuration not stated)	.	.	.	.	.	.
CCCCCSc1nnc(N)s1	.	.	.	.	.	27
Cc1ccc(C(C(=O)NCc2ccc(F)cc2)N(Cc2ccco2)C(=O)c2snc(C(N)=O)c2N)o1 (configuration not stated)	.	.	.	.	34.8	.
